Test results as given in publication PMC6925144, “A prospective compound screening contest identified broader inhibitors for Sirtuin 1” (Scientific Reports, 2019).
In all, about 3,200 compounds were measured (“TSA(with NAD+) / Primary screening (TSA) / delta Tm (K)”: median about -0.04, highest 2% from about 0.37 on). This excerpt belongs to a sample that is enriched for the highest values.

target: NAD-dependent deacetylase Sirtuin 1 (human, UniProt Q96EB6); assay: primary screen, delta tm; parameters: single well (n = 1, as 'the same TSA'); conditions: 10 µM
Experimental: A total of 3,192 compounds extracted from the proposed lists were first screened by thermal shift assay (TSA), which determined a melting temperature shift (ΔTm) of Sirtuin 1 upon the addition of a test compound at a concentration of 10 µM (n = 1) with primary hit criteria of ΔTm > 0.45 K or ΔTm < −1.5 K. Primary hits (48 compounds) were retested in the same assay at three concentrations (5, 10, 20 µM, n = 4) for hit confirmation and for dose-dependency check. Secondary hits (41 compounds) were checked their selectivity for Sirtuin 1 based on counterscreening on unrelated protein targets (bovine carbonic anhydrase (CA) and recombinant SH2 domain of hABL1 kinase (ABL1)) at three different concentrations (5, 10, 20 µM, n = 4), which yielded 38 hit compounds, hereafter referred to as TSA hits. The TSA screening above was conducted in the absence of NAD+. As noted, the structure of Sirtuin 1 is different in the presence of NAD+ and substrate. The chemical profile of TSA hits found from the different conditions could be different. […] As a result, 39 TSA hits were found.

NAD-dependent deacetylase Sirtuin 1, sequence (Q96EB6 2-747 limits assumed): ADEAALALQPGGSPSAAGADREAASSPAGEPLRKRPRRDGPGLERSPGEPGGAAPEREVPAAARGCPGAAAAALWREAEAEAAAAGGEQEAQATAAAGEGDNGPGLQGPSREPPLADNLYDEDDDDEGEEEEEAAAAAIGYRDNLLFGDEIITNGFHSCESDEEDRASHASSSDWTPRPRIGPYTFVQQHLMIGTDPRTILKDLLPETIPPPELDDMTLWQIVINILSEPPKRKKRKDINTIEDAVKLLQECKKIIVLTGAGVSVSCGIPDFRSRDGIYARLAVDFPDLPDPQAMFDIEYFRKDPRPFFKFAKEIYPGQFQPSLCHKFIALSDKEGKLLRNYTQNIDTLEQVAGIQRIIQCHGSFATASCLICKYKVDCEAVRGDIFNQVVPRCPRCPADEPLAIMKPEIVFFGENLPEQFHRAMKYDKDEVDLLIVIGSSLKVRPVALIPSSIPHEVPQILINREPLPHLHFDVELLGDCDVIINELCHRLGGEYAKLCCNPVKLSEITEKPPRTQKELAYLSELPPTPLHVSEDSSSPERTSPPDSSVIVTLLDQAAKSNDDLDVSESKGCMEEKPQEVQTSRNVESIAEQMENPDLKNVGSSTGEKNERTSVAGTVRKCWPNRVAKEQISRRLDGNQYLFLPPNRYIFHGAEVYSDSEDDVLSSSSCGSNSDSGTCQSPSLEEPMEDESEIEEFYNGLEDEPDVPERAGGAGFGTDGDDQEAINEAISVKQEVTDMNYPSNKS

SMILES	TSA(with NAD+) / Primary screening (TSA) / delta Tm (K)
CC(=O)Nc1ccc(NC(=O)c2cccc(S(=O)(=O)N(C)c3ccc(C)cc3)c2)cc1	-0.04
CCc1c(C)c(C#N)c2nc3ccccc3n2c1Cl	-0.05
CC(OC(=O)c1cc2c(s1)CCCC2)C(=O)Nc1ccc(C(N)=O)cc1 (stereo not drawn)	0.01
Cc1ccc(OCCN)cc1	0.15
Cc1ccc([N+](=O)[O-])cc1S(=O)(=O)Nc1ccc(C(=O)OC(C)C(=O)NC23CC4CC(CC(C4)C2)C3)cc1 (stereo not drawn)	0.76
COc1ccc(N(C)S(=O)(=O)c2cccc(C(=O)Nc3ccc4ccccc4c3)c2)cc1	0.65
Nc1nc(-c2c(-c3ccccc3)[nH]c3ccccc23)cs1	0.16
Cn1cc(CCC(=O)NCC(=O)O)c2ccccc21	-0.16
O=C1COc2cc(C(=O)Nc3ccc4c(c3)-c3ccccc3C4)ccc2N1	0.11
Cc1cc(C=C2C(=O)NC(=S)NC2=O)c(C)n1-c1cccc(C(F)(F)F)c1	-0.73
O=C(CN1CCCCCC1=O)N1CCN(c2cnccn2)CC1	-0.04
CCNC(=O)NCc1ccc(NC(=O)Cc2cn(CC)c3ccccc23)cc1	0.09
Cc1sc2nc(CN3CCCC3)nc(N3CCC(C(N)=O)CC3)c2c1C	0.12
COC(=O)/C=C1/NC(=O)CS1	-0.13
COc1ccccc1-c1noc(C(C)NC(=O)C(C)NC(C)=O)n1 (stereo not drawn)	-0.01
Cc1ccc(N(C)S(=O)(=O)c2cccc(C(=O)Nc3cccc(C(=O)NC4CC4)c3)c2)cc1	-0.03
Cc1ccccc1CNC(=O)CSc1nc2ccsc2c(=O)n1C	-0.22
CCOc1ccc(/C=C(/C#N)C(=O)c2c[nH]c3cc(F)ccc23)cc1	-0.03
CCOC(=O)C1=C(COC(=O)c2sc(-c3ccco3)nc2-c2ccccc2)NC(=O)NC1	0.06
CCn1cc(C2CCN(C(=O)Cc3cnc4ccccc4c3)CC2)cn1	0.68
CN(c1ccccc1)S(=O)(=O)c1cccc(NC(=O)CCCc2c[nH]c3ccccc23)c1	0.39
O=C(NO)c1cccc(C(F)(F)F)c1	-0.19

SMILES	TSA(with NAD+) / Primary screening (TSA) / delta Tm (K)
CC1COCCN1c1ncnc2ccsc12 (stereo not drawn)	0.03
O=C(Nc1cccc(S(=O)(=O)N2CCOCC2)c1)c1cccc(S(=O)(=O)N2CCc3ccccc32)c1	0.41
Cc1nc(N2CCC(C(N)=O)CC2)c2c3c(sc2n1)CCC3	0.01
Cc1nn(-c2ccc(F)cc2)c(C)c1CNCc1ccccc1	-0.23
Cc1ccc(OCc2nc3ccccc3n2Cc2ccccc2)cc1	-0.21
COc1ccc(NC(=O)CC23CC4CC(C2)CC(CC(=O)Nc2ccc(OC)cc2)(C4)C3)cc1	-0.11
OC(CNc1ncccn1)c1ccc(Cl)cc1 (stereo not drawn)	-0.04
NC1=C(c2nc3ccccc3[nH]2)C(=O)CN1c1ccc(CC(=O)O)cc1	-0.03
Cc1ccc2nc(-c3ccccc3)c(N)n2c1	0.38
O=C1CCCCC(C(=O)Nc2ccc(-c3nc4ccccc4[nH]3)cc2)N1 (stereo not drawn)	0.16
O=C(COC(=O)c1ccc2c(c1)S(=O)(=O)c1ccccc1C2=O)Nc1ncc(Cl)cc1Cl	0.15
Cc1oc2nc[nH]c(=O)c2c1C(=O)OC(C)C(=O)N1CCOCC1 (stereo not drawn)	-0.06
Cn1c(-c2ccccc2)c(C=O)c2ccccc21	-0.32
CC(N)C(N)=O (stereo not drawn)	-0.19
Cc1ccc(C23CC4CC(CC(C(=O)OCC(=O)Nc5ccc(S(N)(=O)=O)cc5)(C4)C2)C3)cc1	0.29
CC(NS(=O)(=O)c1cccc(C(=O)OCC(=O)Nc2sccc2C#N)c1)C12CC3CC(CC(C3)C1)C2 (stereo not drawn)	0.37
COc1cc(-c2nc(-c3ccccc3)c(-c3ccccc3)[nH]2)ccc1OS(=O)(=O)c1ccc(C)cc1	0.05
C/C(=N/N)c1ccc2c(c1)-c1ccccc1C2	-0.14
O=c1[nH]cnc2c(Cl)cc(Cl)cc12	-0.16
COc1ccccc1C1C(C(=O)/C=C/c2ccco2)=C(O)C(=O)N1CCCN1CCOCC1 (stereo not drawn)	-0.18
CCc1cc2c(N3CCN(Cc4ccc5c(c4)OCO5)CC3)nc(C)nc2s1	-0.04
NC(=O)C1CCN(c2ncnc3sc4c(c23)CCCC4)CC1	0.32

SMILES	TSA(with NAD+) / Primary screening (TSA) / delta Tm (K)
COc1ccc2cc(/C=C/C(=O)Nc3ccc(C(N)=O)cc3)ccc2c1	0.76
O=C(CC12CC3CC(CC(C3)C1)C2)NN/C=C1/C(=O)N(Cc2ccccc2)C(=O)c2ccccc21	0.19
CCCNc1nnc(S)s1	-0.33
O=S(=O)(c1ccc(C(F)(F)F)cc1)N1CCNCC1	0.03
NC(=O)NCCCCC(=O)Nc1cccc(C(F)(F)F)c1	0.08
COc1ccccc1NS(=O)(=O)c1ccc(NC(=O)CNC(=O)C23CC4CC(CC(C4)C2)C3)cc1	0.08
Cc1sc2nc(CSc3ccccc3)nc(N3CCC(C(N)=O)CC3)c2c1C	0.49
Cc1nc(N2CCN(c3ncccc3C(N)=O)CC2)c2c3c(sc2n1)CCC3	0.02
NC(=O)CC1CCN(C(=O)CCc2c[nH]c3ccccc23)CC1	-0.03
COc1ccc(C(=O)NC2CCCC2(C)CO)cc1-c1ccccn1 (stereo not drawn)	-0.23
CCn1nnc2cc(C(=O)N3CCN(C(c4ccc(F)cc4)c4ccc(F)cc4)CC3)ccc21	-0.22
CC(C(=O)NC(c1ccccc1)C1CC1)n1cnc2ccccc21 (stereo not drawn)	0.05
NC(=O)c1csc(C(=O)NCCc2cc(F)cc3c2OCOC3)c1	-0.03
NCCC[C@@H](N)C(=O)O	-0.08
COc1ccc(NC(=O)c2ccc(NC(=O)c3cnoc3C)cc2)cc1OCc1cccnc1	0.05
O=C1/C(=C/c2ccc(OC(F)F)cc2OC(F)F)Oc2cc(O)ccc21	0.37
O=C(CN1CCCC2(CC=CCC2)C1)N1CCc2[nH]c3ccccc3c2C1 (stereo not drawn)	0.06
O=C(Nc1ccc(Oc2ncccn2)cc1)c1ccc(S(=O)(=O)Nc2ccc(F)cc2)cc1	0.06
COc1ccc(CCn2c(C)cc(C(=O)COC(=O)C34CC5CC(CC(O)(C5)C3)C4)c2C)cc1	-0.19
O=C(Nc1cccc(C(F)(F)F)c1)c1cccc(NC(=O)c2cc3c(cc2[N+](=O)[O-])OCCO3)c1	0.38
COc1ccc(N(C)S(=O)(=O)c2cccc(C(=O)Nc3ccc(C)cc3)c2)cc1	0.11
CN(c1ccccc1)S(=O)(=O)c1ccc(C(=O)Nc2cccc(S(=O)(=O)N3CCOCC3)c2)cc1	-0.01

SMILES	TSA(with NAD+) / Primary screening (TSA) / delta Tm (K)
O=C(CN1CCN(Cc2cscn2)CC1)NC(c1ccccc1)C1CC1 (stereo not drawn)	0.03
CCCCCCCCNC(=O)/C(C#N)=C/c1c[nH]c2ccccc12	0.43
COc1cc(OC)c(OC)cc1C=C1C(=O)NC(=S)NC1=O	-0.16
CC1CCCN(CCCNC(=O)CCc2cc3ccccc3[nH]c2=O)C1 (stereo not drawn)	0.11
Cc1ccc(C23CC4CC(CC(C(=O)OCC(N)=O)(C4)C2)C3)cc1C	-0.16
CCCOC(=O)c1ccc(NC(=O)c2cccc(S(=O)(=O)N(C)c3ccc(OC)cc3)c2)cc1	0.29
O=C1/C(=C/NNC(=O)C23CC4CC(CC(C4)C2)C3)c2ccccc2C(=O)N1Cc1ccccc1	0.56
O=C(Nc1cccc(S(=O)(=O)N2CCOCC2)c1)c1cc(-c2ccccc2)nn1-c1ccccc1	-0.04
CC(=O)N1N=C(c2ccc(O)cc2)CC1c1ccccc1 (stereo not drawn)	0.36
COc1ccc(N(C)S(=O)(=O)c2cccc(C(=O)Nc3cccc(C#N)c3)c2)cc1	0.35
NC(=O)c1cccc(NC(=O)c2cc3c(s2)-c2ccccc2CC3)c1	0.88
Cc1ccc(N(C)S(=O)(=O)c2cccc(C(=O)Nc3ccc(C(N)=O)cc3)c2)cc1	0.46
Cc1cccc(C(=O)OCc2ccc(C(=O)Nc3ccccc3)cc2)c1	-0.03
NC(=O)CCN(Cc1ccccc1)C(=O)COC(=O)C12CC3CC(C1)CC(c1ccccc1)(C3)C2	-0.03
O=C(CCc1ccccc1)Nc1ccccc1Cc1ccccc1	-0.06
Cc1cccc(-c2nc3ccccc3n3c(C)nnc23)c1	-0.13
COc1ccc(-c2cc(NC(=O)CCNC(=O)c3ccc(Cl)cc3)ccc2OC(F)F)cc1	0.45
NC(=O)C1CN(c2nc(C3CC3)nc3sc4c(c23)CCCC4)CCO1 (stereo not drawn)	-0.19
Cc1ccccc1CC(=O)Nc1ccc(N2CCN(Cc3ccccc3)CC2)cc1	0.09
COc1ccc(N(C)S(=O)(=O)c2cccc(C(=O)Nc3ccc4c(C)cc(=O)oc4c3)c2)cc1	-0.09
COc1ccc(N(C)S(=O)(=O)c2cccc(C(=O)Nc3ccc(Br)cc3)c2)cc1	1.36
